A selection: hits, their analogues and other compounds. The true share with any hit is near 11%.
CBFb-RUNX1 inh: CBF-beta/RUNX1 interaction disruption; Potency, µM (series often up to 59.8 µM), usual class: inhibitors; AID 1477; 230,000 tested, under 10 active; AlphaScreen CBFb-His/RUNX1-biotin binding, biochemical
Target sequence (Q01196 whole entry, looked up): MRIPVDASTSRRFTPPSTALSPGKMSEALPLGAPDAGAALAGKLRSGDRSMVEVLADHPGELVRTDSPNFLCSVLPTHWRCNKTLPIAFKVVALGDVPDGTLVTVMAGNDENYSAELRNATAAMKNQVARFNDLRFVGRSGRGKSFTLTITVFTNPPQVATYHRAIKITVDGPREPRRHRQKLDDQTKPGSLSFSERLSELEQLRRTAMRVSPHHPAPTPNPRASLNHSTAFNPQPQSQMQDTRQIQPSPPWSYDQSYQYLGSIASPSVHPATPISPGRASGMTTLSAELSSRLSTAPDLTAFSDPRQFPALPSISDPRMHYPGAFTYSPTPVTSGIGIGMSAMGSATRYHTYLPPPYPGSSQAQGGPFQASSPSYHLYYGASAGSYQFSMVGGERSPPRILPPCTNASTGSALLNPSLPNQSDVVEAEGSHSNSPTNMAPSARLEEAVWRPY
Target sequence (Q13951 whole entry, looked up): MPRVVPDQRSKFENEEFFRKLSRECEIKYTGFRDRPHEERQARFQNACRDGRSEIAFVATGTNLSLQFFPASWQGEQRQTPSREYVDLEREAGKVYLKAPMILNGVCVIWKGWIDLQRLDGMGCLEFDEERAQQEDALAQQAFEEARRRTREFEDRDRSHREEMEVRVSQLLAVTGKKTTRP
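Interaction loss through any mechanism counts as activity. Pre-formed complex of His-CBF-beta and biotin-RUNX1 (30 nM apiece) is incubated with compound 15 min, then with 50 ng nickel and 50 ng streptavidin beads for 90 min before AlphaScreen detection.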
HTT ATP protect: protects HTT-Q103 PC12 cells, measured by ATP; Potency, µM (series often up to 56.4 µM), most hits filed as activators; actives 0.14% (n = 230,000); PC12 HTT-Q103 induced, cytoprotection, ATP luminescence, 40 h; AID 1471; note: nearly all actives have a fitted effect of over 45% in size
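ATP quantification (ATPlite) reports survival of PC12 cells in which tebufenozide, 100 nM final, switches on Htt exon 1 with 103 glutamines linked to GFP; compounds are titrated.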
ALDH1A1 inh: ALDH1A1 (human) enzyme inhibition | P00352 | Purified ALDH1A1, NADH fluorescence, propionaldehyde substrate | Potency, µM (doses to about 75.3 µM), most hits filed as inhibitors | actives 7.3% (n = 220,000); active = well fitted inhibition curve with a large enough effect, not every such curve was filed as active; inconclusive = small, poorly fitted or top-dose-only effect, or another doubt; inactive = no such curve, though single readings can be large or run the other way
HPGD block: HPGD (human) dehydrogenase inhibition; actives 4.3% (n = 150,000); P15428; purified HPGD, NADH fluorescence kinetic, PGE2 substrate; Potency, µM, most hits filed as inhibitors; active = well fitted inhibition curve with a large enough effect, not every such curve was filed as active; inconclusive = small, poorly fitted or top-dose-only effect, or another doubt; inactive = no such curve, though single readings can be large or run the other way
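NADH formation kinetics: reaction with 30 uM PGE2 and 1 mM NAD+ (final), 20 nM enzyme, Tris-HCl pH 8 with Tween 20, after 15 min compound preincubation at room temperature. Fluorescence change, last versus first of five reads.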
PNC assembly inh: blocks assembly of the perinucleolar compartment. activity change (PNC), negative = inhibition, % at 10 µM. actives 3.1% (n = 140,000). PC3M PTB-GFP, PNC prevalence imaging, 16 h; hits give low values;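 active = readout at or below -70, meaning at least 70% loss of cells showing the perinucleolar compartment, a nuclear body marking cancer cells; inconclusive = readout between -30 and a set limit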
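PC3M cells stably expressing PTB-GFP, 750–1000 cells/well, treated 16 h at 37 °C with compound (23 nl of library stock), in duplicate. After paraformaldehyde fixation and Hoechst stain, imaged at 20x; PNC prevalence scored by image analysis.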
HTT aggregate: reduces HttQ103-GFP aggregates in PC12 cells. PC12 HttQ103-GFP aggregates, Acumen cytometry, 40 h. Potency, µM (doses to about 46.1 µM), hits mostly inhibitors. actives 1.1% (n = 220,000); note: nearly all actives have a fitted effect of over 60% in size
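Quantitative HTS on tebufenozide-induced (100 nM) PC12 cells stably expressing polyQ103 Huntingtin exon 1–GFP. Reduction of bright GFP aggregates, detected by laser scanning cytometry after lysis, identified actives across the titration.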
Large screens that a line does not name were inactive; ! = not confirmed by another sample. Unless noted, calls come from the whole dose curve; as a rule, active = well fitted curve in the direction sought with a large enough effect; inconclusive = small, poorly fitted or top-dose-only effect, or another doubt; inactive = no such curve, though single readings can be large; an effect the other way counts as inactive or inconclusive.

O=c1nc2s/c(=C\c3ccc(-c4ccccc4[N+](=O)[O-])o3)c(=O)n2nc1-c1ccccc1	ALDH1A1 inh inconclusive, HPGD block 7.9µM, PNC assembly inh inconclusive, HTT aggregate inconclusive (no result: HTT ATP protect)
CS(=O)(=O)Nc1cccc(-c2ccc3ncnc(NCc4cccs4)c3c2)c1	none (no result: CBFb-RUNX1 inh, HPGD block, PNC assembly inh, HTT aggregate)
CC(C)(C)C(=O)NC(=S)NNC(=O)c1sc2ccccc2c1Cl	ALDH1A1 inh inconclusive, PNC assembly inh -112, HTT aggregate 10µM
COc1ccccc1CN1CCC2(CC1)CCN(C(=O)c1csnn1)CC2	none (no result: CBFb-RUNX1 inh, PNC assembly inh, HTT aggregate)
CN(C)S(=O)(=O)c1ccc(Cl)c(NC(=O)COc2ccccc2[N+](=O)[O-])c1	none
COC(=O)/C=C/c1cnc2ccccc2c1	none (no result: HPGD block, PNC assembly inh)
CCCC(=O)NC(c1ccccc1OC)c1ccc2cccnc2c1O (configuration not stated)	HTT aggregate inconclusive (no result: HPGD block, PNC assembly inh)
Cc1sc(NC(=O)C2CCCO2)c(C#N)c1C (configuration not stated)	ALDH1A1 inh 25µM, PNC assembly inh -92
CC(=O)NCC(=O)OCC(=O)c1ccc(Cl)cc1	none (no result: HPGD block, PNC assembly inh)
CN(C)S(=O)(=O)N1CCN(c2ccc([N+](=O)[O-])c(N3CCCCC3)c2)CC1	CBFb-RUNX1 inh inconclusive, ALDH1A1 inh 3.98µM (no result: HPGD block, PNC assembly inh)
CCc1cccc(CC)c1NC(=O)CO/N=C(\C)c1cccs1	HPGD block 0.63µM
O=[N+]([O-])c1ccc2c(c1)C(N1CCOCC1)/C(=C/COc1ccc(Cl)cc1Cl)O2 (configuration not stated)	ALDH1A1 inh inconclusive, HTT aggregate inconclusive
Cc1ccc(CNC(=O)COC(=O)c2cc3c(s2)CCC(C)C3)cc1 (configuration not stated)	none (no result: HPGD block)
CCOC(=O)/C=C/C(=O)Nc1ccc(S(=O)(=O)N(C)c2ccccc2)cc1	ALDH1A1 inh 25.1µM (no result: HPGD block, PNC assembly inh)
Cc1cc(OCCCC(=O)N2CCCCC2)cc(C)c1Cl	ALDH1A1 inh inconclusive, HPGD block 7.9µM, PNC assembly inh inconclusive
O=Cc1cnc(N2CCCCC2)s1	ALDH1A1 inh 3.5µM (no result: HPGD block, PNC assembly inh)
Cc1c(C(=O)O)oc2ccc(S(=O)(=O)N3CCC(C)CC3)cc12	HPGD block 11.2µM
CCCCCCCCCCCCCCCCCC(=O)O[C@H](CC(=O)O)C[N+](C)(C)C	none (no result: CBFb-RUNX1 inh, ALDH1A1 inh, HPGD block, PNC assembly inh, HTT aggregate)
Cc1ccc(/C=C2\SC(N)=NC2=O)s1	PNC assembly inh inconclusive
Cn1c(/C=C/c2ccc([N+](=O)[O-])o2)nc2ccccc2c1=O	ALDH1A1 inh inconclusive, PNC assembly inh inconclusive, HTT aggregate 10µM
Cc1ccccc1NC(=O)CN1C(=O)C2C3CC(C(Br)C3Br)C2C1=O (configuration not stated)	ALDH1A1 inh 10µM, HPGD block 14µM, HTT aggregate inconclusive
O=C(NCCN1CCCC1)c1ccc(-n2c(=O)c(=O)[nH]c3ccccc32)cc1	none (no result: CBFb-RUNX1 inh, HTT ATP protect, PNC assembly inh, HTT aggregate)
CN(C)c1ccc(/C=[N+](\[O-])C2SC(=S)N(C)C2(C)C)cc1 (configuration not stated)	ALDH1A1 inh 0.45µM
CSc1ccc(/C=C2/C(C)=C(CC(=O)O)c3cc(F)ccc32)cc1	none (no result: PNC assembly inh, HTT aggregate)
N#Cc1ccc(CN2CC3(CCN(C(=O)c4ccco4)CC3)C2)cc1	none (no result: CBFb-RUNX1 inh, PNC assembly inh, HTT aggregate)
Cc1ccccc1NC(=O)Cn1cccc1	HPGD block 32µM, PNC assembly inh inconclusive
N#Cc1c(NC(=O)c2cccnc2)sc2c1CCC2	none
Cc1cc(C)cc(NC(=O)C(=O)NCc2ccccn2)c1	PNC assembly inh -84.2
CC(C)(C)NCC(=O)c1c[nH]c2ccccc12	ALDH1A1 inh 18µM
CCOC(=O)c1sc2nc(C(C)C)c3c(c2c1N)CCC3	ALDH1A1 inh inconclusive, HPGD block inconclusive
Cc1cc(C)cc(NC(=S)/C(=C(\[O-])c2ccc(Cl)cc2Cl)[n+]2ccc(C(C)(C)C)cc2)c1	none (no result: ALDH1A1 inh, HPGD block, PNC assembly inh)
COc1cc(/C=C2\SC(=S)N(Nc3ccccc3)C2=O)cc(OC)c1OC	ALDH1A1 inh 7.08µM, HTT aggregate inconclusive
CC(=O)c1ccc(OC2C(O)COC2/C=C/c2ccc(Cl)cc2)cc1 (configuration not stated)	ALDH1A1 inh 4µM! (no result: HPGD block, PNC assembly inh, HTT aggregate)
O=C(COc1ccc(S(=O)(=O)N2CCc3ccccc32)cc1Cl)NCc1ccccn1	ALDH1A1 inh 14.1µM, PNC assembly inh inconclusive
CCC(Oc1ccccc1)C(=O)N1CCN(c2ccccn2)CC1 (configuration not stated)	PNC assembly inh -132
COc1ccc(-n2c(-c3ccc(Br)cc3)c[n+]3c2CCCCC3)cc1	HTT aggregate 2.2µM (no result: HPGD block, PNC assembly inh)
O=C(CSC(=S)N1CCCCC1)c1ccccc1	ALDH1A1 inh 32µM (no result: HPGD block, PNC assembly inh)
C#CCCCO/N=C1/C[C@@H](O)[C@@H](O)[C@@H]2[C@@H]3C(=O)N(C4CCCCC4)C(=O)[C@H]3CC[C@H]12	none (no result: HPGD block, PNC assembly inh, HTT aggregate)
Cc1ccccc1N(CC(N)=O)S(C)(=O)=O	none
CC(C)NC[C@H]1CCc2cc(CO)c([N+](=O)[O-])cc2N1	CBFb-RUNX1 inh inconclusive (no result: PNC assembly inh)
CC(CSc1nc2ccccc2s1)Cn1c(N2CCCC2)nc2c1c(=O)[nH]c(=O)n2C (configuration not stated)	HPGD block 22µM
O=C(Nc1ccon1)c1sc2cc(F)ccc2c1Cl	PNC assembly inh -100
CC(C)CO/N=C1/C[C@@H](O)[C@@H](O)[C@@H]2[C@@H]3C(=O)N(C4CCCCC4)C(=O)[C@H]3CC[C@H]12	none (no result: HPGD block, PNC assembly inh, HTT aggregate)
COc1ccc(CC(=O)NC2CCN(Cc3nnnn3C(C)(C)C)CC2)cc1OC	ALDH1A1 inh 25µM, PNC assembly inh inconclusive
